Screening results (PubChem BioAssay)
DT40 TDP1 CPT: DT40-hTDP1 cell growth loss with CPT; Potency, µM (doses to about 46.2 µM), for the others: at the highest dose activity change, negative = growth inhibition, actives largely listed as inhibitors; 12% of 420,000 active; chicken DT40 Tdp1-/-;hTDP1 cells + 20 nM CPT, ATP luminescence, 48 h; also: potency is read from the fitted curve at half-maximal effect; nearly all actives have a fitted effect of over 55% in size
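Cell growth measured by CellTiter-Glo luminescence after a minimum 48 h, 37 C compound exposure with 20 nM CPT in Tdp1-knockout DT40 cells stably expressing hTDP1, seeded 400/well; qHTS titration format.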
IL-1B inflam inh: inflammasome signaling inhibition, IL-1 beta readout; activity change, % at 57.5 µM; THP-1 LPS/ATP IL-1B secretion, AlphaLISA, 16 h; hits give low values; AID 743279; 4.7% of 360,000 active; in the data active = activity change below about -50%; inconclusive = mostly about -30% to -49%
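THP-1 cells pretreated 1 hr with compounds (up to 57.5 uM final), then stimulated with LPS (250 ng/mL final) plus ATP (1.25 mM final); secreted IL-1B measured by AlphaLISA after 16 hr, decreased signal indicating inhibition.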
12-LOX inh: ALOX12 (human) lipoxygenase inhibition; purified 12hLO, xylenol orange hydroperoxide absorbance; AID 1671190; 1.1% of 580,000 active; Potency, µM (highest dose often 108 µM), inactives show at the top dose activity change, negative = inhibition, hits mostly inhibitors; also: potency is read from the fitted curve at half-maximal effect
Target sequence (P18054 whole entry, looked up): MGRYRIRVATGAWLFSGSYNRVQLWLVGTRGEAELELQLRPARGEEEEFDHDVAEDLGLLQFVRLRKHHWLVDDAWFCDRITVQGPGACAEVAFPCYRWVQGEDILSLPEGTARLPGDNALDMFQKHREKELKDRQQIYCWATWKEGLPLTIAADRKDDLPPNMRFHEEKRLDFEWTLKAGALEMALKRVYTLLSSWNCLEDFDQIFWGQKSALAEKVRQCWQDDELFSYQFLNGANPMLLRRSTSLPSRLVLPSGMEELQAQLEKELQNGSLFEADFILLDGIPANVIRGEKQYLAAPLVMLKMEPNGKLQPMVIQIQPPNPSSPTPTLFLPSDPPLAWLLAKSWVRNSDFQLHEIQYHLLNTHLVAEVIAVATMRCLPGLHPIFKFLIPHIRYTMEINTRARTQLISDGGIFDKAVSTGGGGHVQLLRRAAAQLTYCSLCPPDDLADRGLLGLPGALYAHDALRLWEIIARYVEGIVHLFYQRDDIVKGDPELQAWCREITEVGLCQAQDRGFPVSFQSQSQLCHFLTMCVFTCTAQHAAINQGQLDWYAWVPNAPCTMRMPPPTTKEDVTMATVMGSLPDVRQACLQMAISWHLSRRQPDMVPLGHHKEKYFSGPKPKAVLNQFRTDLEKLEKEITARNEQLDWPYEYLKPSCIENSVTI
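Purified human 12hLO (150 nM final) in 25 mM Hepes, 0.01% Triton X-100, pH 7.0 was preincubated 15 min at room temperature with compound. Then 40 uM arachidonic acid was added, 30 min. Hydroperoxide was read by Fe-XO absorbance ratio 573/405 nm.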
HT1080NT lethal: kills 2HG-producing HT-1080-NT fibrosarcoma cells | HT-1080-NT fibrosarcoma viability, CellTiter-Glo ATP luminescence, 48 h | AID 686970 | 1.6% of 360,000 active | Potency, µM (titrated, usually from 46.1 µM), without a hit: at the top dose activity, negative = less viability, actives largely listed as cytotoxic;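 also: NT is the 2HG producing partner of a matched IDH1 knockdown line; potency is read from the fitted curve at half-maximal effect; 0% = DMSO-treated cells and -100% = media-only wells without cells; nearly all actives have a fitted effect of over 55% in size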
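750 cells/well, RPMI + 5% FBS; 2 h settle, compound pin-transfer, 48 h at 37 degrees C. CellTiter-Glo 10 min RT, luminescence. Normalized to DMSO and media-only wells.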
TDP1 cell noCPT: qHTS for Inhibitors of human tyrosyl-DNA phosphodiesterase 1 (TDP1): qHTS in cells in absence of CPT | DT40 Tdp1-/- hTDP1 cells, no CPT, ATP luminescence, 48 h | 15% of 420,000 active | AID 686978, 2013 | Potency, µM (series often up to 46.2 µM), for inactives: at the highest dose activity change, negative = growth inhibition, usual class: inhibitors; also: potency is read from the fitted curve at half-maximal effect; nearly all actives have a fitted effect of over 55% in size
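Chicken DT40 Tdp1-/- cells stably complemented with human TDP1 were seeded at 400 cells/well with DMSO in place of 20 nM camptothecin. After compound pinning, cells grew at least 48 hr at 37 °C; viability read by CellTiter-Glo luminescence.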
HT1080 IDH1KD tx: toxicity to HT-1080 IDH1 knockdown cells (counter line); HT-1080 IDH1 knockdown viability, ATP luminescence, 48 h; Potency, µM (highest dose often 46.1 µM), for inactives: at the highest dose activity, negative = toxicity, hits mostly cytotoxic; 2% of 360,000 active;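 also: potency is read from the fitted curve at half-maximal effect; 0% = DMSO wells and -100% = cell-free medium wells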
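Viability of IDH1-knockdown HT-1080 fibrosarcoma cells was assessed by CellTiter-Glo after 48 h at 37 °C with titrated compound; concentration-effect curves were classified by fit quality and response size.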
Numbers without * were called inactive; ? = inconclusive; nt = no result given; [ ] = another dose, or the depositor's remark. Shown is part of a subset that was picked to be rich in hits. Unless noted, calls follow the shape of the dose curve; as a rule, active = well fitted curve in the direction sought with a large enough effect; inconclusive = small, poorly fitted or top-dose-only effect, or another doubt; inactive = no such curve, though single readings can be large; an effect the other way counts as inactive or inconclusive. Unless noted, % is scaled to controls: 0 for no effect and ±100 for the full control effect.

SMILES | DT40 TDP1 CPT | IL-1B inflam inh | 12-LOX inh | HT1080NT lethal | TDP1 cell noCPT | HT1080 IDH1KD tx
Cc1nc2cnc(N3CCN(C)CC3)nc2n(Cc2ccc(F)cc2)c1=O | -2.7% | nt | ? | nt | -22.8% | nt
COc1ccc(C(NC(=O)C2CCN(CCCOc3ccccc3)CC2)c2cccs2)cc1 (stereo not drawn) | ? | -56.4* | ? | ? | ? | ?
COc1ccc(-c2nnc(C3CCN(S(=O)(=O)c4ccc(C)c(C)c4)CC3)o2)cc1 | ? | nt | 3.5% | nt | 25.9µM* | nt
CC(=O)NCCC(Cc1ccccc1)c1ccco1 (stereo not drawn) | -8.6% | -0.8 | ? | 14.6% | -6.0% | 7.0%
Cc1c(C(=O)N2CCCCC2)sc(NC(=O)C23CC4CC(CC(C4)C2)C3)c1C#N | ? | -8.0 | 6.7% | 12.4% | 18.4µM* | 8.1%
Cc1cc(NC(=O)c2ccccc2F)cc(-c2nc3ccccc3o2)c1O | nt | nt | 18.0% | nt | nt | nt
c1ccc(CCc2nn3c(Cn4cnc5ccccc54)nnc3s2)cc1 | 18.4µM* | 2.1 | ? | -21.1% | 18.4µM* | ?
Cc1cccc(CN2CCC(CNc3ncnc4onc(-c5ccc(Cl)cc5)c34)CC2)c1 | ? | nt | -4.8% | nt | ? | nt
CCOC(=O)N1CCN(Cc2nc3cc(NC(=O)CC(C)C)ccc3n2C)CC1 | -22.7% | 9.7 | -12.3% | 3.9% | ? | 5.6%
Cc1cc(N/N=C/c2ccc(N(C)C)cc2)nc(NCc2ccccc2)n1 | 7.31µM* | -60.7* | -7.6% | 7.6% | 5.8µM* | 8.1%
COc1ccc(-c2noc([C@@H]3Cc4nc[nH]c4CN3C(=O)Nc3ccc(Cl)cc3)n2)cc1 | nt | nt | 11.8% | nt | nt | nt
CCOC(=O)c1c(C)[nH]c(C)c1S(=O)(=O)N(C)CC(=O)N1CCN(c2ccccc2OC)CC1 | 18.4µM* | nt | -26.4% | nt | ? | nt
O=C(CCCc1ccccc1)NCCS(=O)(=O)N1CCN(c2ccccc2F)CC1 | ? | -0.2 | 6.5% | -12.3% | 18.4µM* | -13.4%
Cc1ccnc2c1ccc1ccccc12 | -3.7% | -26.2 | 0.0% | 0.8% | 9.1% | 0.6%
CCCCn1c(-c2ccco2)n[nH]c1=S | 4.8% | 0.0 | ? | -7.2% | 1.7% | -4.3%
C=CCCC(=O)N1CCCC(Cc2cccc(Cl)c2)(C(=O)OCC)C1 (stereo not drawn) | ? | -55.6* | ? | -14.5% | ? | -24.9%
COc1ccc(CCn2c(-c3ccco3)nc3nc4ccccc4nc32)cc1 | 16.4µM* | -21.6 | -12.1% | 5.1% | 10.3µM* | -1.2%
COc1ccc(CNC(=O)c2ccc3c(=O)n(-c4ccccc4)c(=O)[nH]c3c2)cc1 | 7.7% | 14.0 | nt | 26.6% | -6.9% | 15.7%
Cc1[nH]c2ccccc2c1C(=O)CN1C(=O)NC2(CC(C)CC(C)(C)C2)C1=O (stereo not drawn) | 14.6µM* | -20.8 | -13.2% | -12.6% | ? | -16.2%
COc1cc(-c2ccnc3nc(-c4ccco4)nn23)cc(OC)c1OC | nt | nt | 10.1% | nt | nt | nt
CCCCCN(C(=O)CCC(=O)OCc1ccc(C(C)C)cc1)c1c(N)n(CCCC)c(=O)[nH]c1=O | 23.1µM* | -15.1 | 0.2% | -5.5% | 16.4µM* | -14.0%
Cc1nonc1OCCN1CCN(c2ccccc2[N+](=O)[O-])CC1 | -8.5% | 0.0 | -20.1% | 14.9% | ? | 3.9%
CCN(CC)C(=O)C1CCC(CNS(=O)(=O)c2cccc3nsnc23)CC1 (stereo not drawn) | 0.6% | 19.9 | 1.9% | -1.3% | -2.1% | -0.8%
COc1cccc(CNC(=O)C(=O)NCC(c2ccco2)S(=O)(=O)c2cccs2)c1 (stereo not drawn) | ? | nt | -24.1% | nt | ? | nt
Cc1cccc(C(=O)N2CCCCCCNC(=O)[C@@H]3C[C@@H](c4nc(-c5cnccn5)no4)C[C@@H]32)c1 | nt | nt | 15.6% | nt | nt | nt
SMILES | DT40 TDP1 CPT | IL-1B inflam inh | 12-LOX inh | HT1080NT lethal | TDP1 cell noCPT | HT1080 IDH1KD tx
CCOc1ccc(CNC(=O)Cn2nc(C)c3nn(-c4ccc(Cl)cc4)c(C)c3c2=O)cc1OC | ? | nt | ? | nt | 18.4µM* | nt
CC(=O)Nc1cccc(-c2ccnc3c2CC(C)(C(=O)Nc2cccc(Oc4ccccc4)c2)O3)c1 (stereo not drawn) | 16.4µM* | -19.5 | ? | ? | 20.6µM* | ?
Cc1cc(C)[n+](C)n1-c1ccccc1 | nt | nt | 17.8µM* | nt | nt | nt
O=C(N[C@@H]1c2ccccc2C[C@@H]1O)c1cc(COc2ccccc2F)[nH]n1 | nt | nt | 33.2% | nt | nt | nt
COc1ccccc1/C=C/c1ccc2cccc(O)c2n1 | ? | 35.9 | ? | -18.4% | ? | ?
Cc1cc(C)c(C)c(S(=O)(=O)N(C)C2CCN(C)CC2)c1C | 23.1µM* | -17.9 | -27.1% | -0.6% | 16.4µM* | -14.1%
CCCC1=Nc2cc(C(=O)NCCc3ccccc3)ccc2Sc2ccc(C)cc21 | 4.61µM* | nt | -2.7% | nt | 6.51µM* | nt
O=C(Nc1ccccc1C(=O)OCC(=O)c1c[nH]c2ccccc12)c1ccco1 | 8.2µM* | -1.5 | -9.8% | ? | ? | -6.2%
COC(=O)C1CSC2c3ccccc3C(=O)N12 (stereo not drawn) | 18.4µM* | -3.6 | 12.6% | -5.9% | ? | -5.9%
COc1ccc(CCn2c(-c3cccc([N+](=O)[O-])c3)nc3nc4ccccc4nc32)cc1 | -1.1% | -26.9 | -1.0% | -2.3% | 8.6% | 1.5%
Cc1cccn2c(=O)c3cc(C(=O)N4CCOCC4)n(C)c3nc12 | 13.7% | -2.9 | 1.6% | 0.4% | -1.5% | 0.3%
CCOc1ccccc1N(C)S(=O)(=O)c1ccc2c(c1)CC(C)N2C(=O)C1CC1 (stereo not drawn) | 23.1µM* | -4.3 | 4.2% | ? | 16.4µM* | 14.6µM*
CC(=O)NC(C)c1ccc(Oc2ccc(OC(C)C)cc2)cc1 (stereo not drawn) | nt | nt | -4.3%[57.4 µM] | nt | nt | nt
Clc1ccc(-c2nc3nc4ccccc4nc3n2Cc2ccco2)cc1 | ? | 4.8 | ? | 22.1% | 16.4µM* | 7.0%
O=C(Nc1ccc(F)cc1)C(CCc1ccccc1)N1CCN(c2cccc(C(F)(F)F)n2)CC1 (stereo not drawn) | 18.4µM* | -0.3 | -13.7% | ? | ? | ?
O=C(C1=C[C@H](c2csc3ccccc23)C[C@H](OCCCCO)O1)N1CCN(Cc2ccccc2)CC1 | 25.9µM* | -6.0 | 12.7% | -10.0% | ? | -1.3%
O=c1oc(-c2ccco2)nc2ccccc12 | -27.5% | 14.5 | 11.0% | 4.2% | ? | 1.4%
CC(Cl)=CCn1c(NCCc2ccccc2)nc2c1c(=O)n(C)c(=O)n2C | 1.46µM* | 24.8 | -27.8% | -2.0% | 1.46µM* | -1.2%
